Read-outs that look alike come from different tables or passages of the source. Out of some 13,000 compounds screened, about 3,200 (25%) showed an effect of 50% or more. The list shows a part of the results.
System: P. falciparum stage V gametocytes
Design: BacTiter-Glo ATP luminescence viability of purified stage V gametocytes in 384-well plates, per cent inhibition versus DMSO
Settings: 48 h, 5 µM, inhibitor

SMILES	% Inhibition [%]	% Inhibition (% Inhibition) [%]
COc1ccccc1C1CCN(CCCCNC(=O)c2ccc(NC(=O)c3ccc(Cl)cc3)cc2)CC1 [TCMDC-138239]	21.16	
COc1ccc(CCN(C)CCCOc2ccc(NC(=O)COc3cccc4sc5ccccc5c(=O)c34)cc2)cc1OC [TCMDC-132117]	17.11	
CC1CCN(CC[C@H]2CCCN2S(=O)(=O)c2cccc(NC(=O)c3cc4ccccc4s3)c2)CC1 [TCMDC-141077]	-68	
COc1ccc(-c2nc3ccc(C)nc3nc2-c2ccc(OC)cc2)cc1 [TCMDC-142014]	17.71	
Fc1ccc2nc(-c3ccc(-c4ccc(CN5CCN(CCN6CCOCC6)CC5)cc4)cc3)[nH]c2c1 [TCMDC-133926]	-0.4105	
CC(C)(CNCc1cc(Cl)cc(Cl)c1)c1nc(-c2ccc(Cl)c(O)c2)c(-c2ccnc(N)n2)[nH]1 [TCMDC-141164]	-8.339	
Clc1ccc(-c2cc(-c3csc(Nc4ccncc4)n3)on2)cc1 [TCMDC-135160]	-12.1	
O=C(c1cccc(-c2noc(C(F)(F)F)n2)c1)N1CCN(c2ccncc2)CC1 [TCMDC-132423]	9.188	
COc1cccc(CNC(=O)NC2CCN(c3ccnc(Nc4cc(OC)c(OC)c(OC)c4)n3)C2)c1 (stereo not drawn) [TCMDC-133628]	38.97	
Cc1ccc(Cn2c(N3CCC(C(=O)NCc4ccccn4)CC3)nc3ccccc32)cc1 [TCMDC-125442]	35.66	
O=C(N[C@H]1CCN(CCc2ccc(O[C@H]3CCNC3)c(Br)c2)C1)c1ccc(Cl)c(Cl)c1 [TCMDC-141069]	53.75	
CCCCNS(=O)(=O)c1ccc(NC(=O)c2cc([N+](=O)[O-])ccc2Cl)cc1 [TCMDC-124345]	83.43	
CC(C)(C)c1ccccc1OC(=O)c1ccccc1 [TCMDC-123936]	-15.9	
Cc1cc(Cl)ccc1NC(=O)Nc1ccc2nccc(N3CCN(C)CC3)c2c1 [TCMDC-139357]	8.372	
Cc1ccc(CCC(C)NCC(O)c2cccc(Cl)c2)cc1 (stereo not shown) [TCMDC-131436]	13.72	
COc1ccc(OCCON)cc1 [TCMDC-123473]	14.77	
CN(Cc1cnc2nc(N)nc(N)c2n1)c1ccc(C(=O)NC(CCC(=O)O)C(=O)O)cc1 (stereo not shown) [TCMDC-125488]		31.4
O=C(NCCCCN1CCC(c2ccc3c(c2OCc2ccccn2)CCCC3)CC1)c1ccc(NC(=O)c2ccc(Cl)cc2)cc1 [TCMDC-138720]	101.6	
Cc1[nH]c(C)c(-c2ccc(Oc3ccc(OC(F)(F)F)cc3)cc2)c(=O)c1Br [TCMDC-137325]		14.7
CC(C)COc1ccc(Cl)cc1Nc1nc(-c2nc3ccccc3[nH]2)cs1 [TCMDC-137041]	2.246	
Cn1cc(C(=O)Nc2cccc(-c3cccc(-c4nc5ccc(F)cc5[nH]4)c3)c2)n(C)c1=O [TCMDC-137136]	-0.01557	
N=C1N=C(N)NC2(CCCCC2)N1OCC1CCCCC1 [TCMDC-131617]	-29.76	

SMILES	% Inhibition [%]	% Inhibition (% Inhibition) [%]
CCN(CC)CCN(Cc1ccc(-c2ccc(C(F)(F)F)cc2)cc1)C(=O)Cn1c(CCc2cccc(F)c2F)nc(=O)c2ccc(C(F)(F)F)cc21 [TCMDC-141071]	34.24	
Cc1cccc(C(=O)NC(NC(=S)Nc2ccc([N+](=O)[O-])cc2)C(Cl)(Cl)Cl)c1 (stereo not shown) [TCMDC-124177]	26.63	
COc1ccc(-c2cccc(CNC3CCN(C)CC3)c2)cc1S(=O)(=O)NCc1ccccc1 [TCMDC-132375]	75.59	
Cc1cc(C)cc(Oc2c(C(F)(F)F)oc3c(CN4CC(C)OC(C)C4)c(O)ccc3c2=O)c1 (stereo not drawn) [TCMDC-125695]	-2.168	
COc1ccc2nccc([C@@H](O)CN3CCC(NC(=O)C(c4cccs4)N4CCN(c5ccc(F)cc5)CC4)CC3)c2c1 (stereo partly shown) [TCMDC-141100]	25.13	
COc1ccc(Cc2c(Cl)nc3nc(N)nc(N)c3c2C)c(OC)c1OC [TCMDC-137688]	14.16	
Cc1ccc2nc(C)cc(N/N=C/c3cccc([N+](=O)[O-])c3)c2c1 [TCMDC-142069]	66.26	
CCN(CC)CCNC(=O)c1ccc(NC(=O)c2ccc(-c3cc(NC(=O)CC4CCCC4)ccc3C)cc2)cc1 [TCMDC-133707]	110.3	
O=C(Nc1cccc(Cl)c1N1CCOCC1)C(Cl)(Cl)Cl [TCMDC-124993]	8.6	
CCN(CC)c1nc(N)c2c(N)nc3c(c2c1C#N)C(=O)CN3Cc1ccccc1 [TCMDC-125024]	94.19	
CC(C)c1cn2c3c(cc(C(=O)N[C@@H](Cc4ccccc4)[C@H](O)CNC4CCCCC4)cc13)N(C)S(=O)(=O)CC2 [TCMDC-135533]	94.75	
Cc1[nH]c(C)c(-c2ccc(Oc3ccc(OC(F)(F)F)cc3)cc2)c(=O)c1Br [TCMDC-138826]		69.76
COc1cc(C(=O)NC2CCN(Cc3ccccc3)CC2)ccc1-c1nc2cc(Cl)c(C)cc2[nH]1 [TCMDC-140028]	-62.59	
CC(C)COc1ccc(Cl)cc1Cc1ccc(-c2nc3ccc(CCN4CCCC4)cc3[nH]2)o1 [TCMDC-136890]	21.95	
O=C(/C=C/c1ccc(Cl)c(Cl)c1)N1CCC(CCCN2CCC(c3c[nH]c4ccccc34)CC2)CC1 [TCMDC-139795]	25.74	
O=c1cc(NCCCNCc2ccccc2-c2ccccc2)[nH]c2ccccc12 [TCMDC-139450]	-0.2545	
CCCC(CNCc1cccc(OC(F)(F)C(F)F)c1)CNc1cc(=O)c2ccccc2[nH]1 (stereo not drawn) [TCMDC-139430]	-8.212	
O=C(NC1CC1)c1cnc(N2CCC(COc3cccc(F)c3)CC2)c(Cl)c1 [TCMDC-134030]	7.356	
CC(C)CC(=O)N(Cc1ccc(-c2ccc(CNC3Cc4ccccc4C3)cc2)cc1)C1CCNCC1 [TCMDC-141449]	118.6	
N#Cc1ccc(-c2cnc3ccc(NCc4ccc(S(N)(=O)=O)cc4)nn23)cc1 [TCMDC-124515]	21.95	
CCOc1cc(CC)ccc1C1CCN(CCCCNC(=O)c2ccc(NC(=O)c3ccc(C#N)cc3)cc2)CC1 [TCMDC-138662]	87.14	
